BAZ2B inh: inhibitors of human BAZ2B bromodomain | hit rate 4.4% among 360,000 | Potency, µM (top dose mostly 114 µM), for the others: top-dose activity change, negative = inhibition, hits mostly inhibitors | AlphaScreen BAZ2B-H3K14Ac peptide displacement; also: % is scaled to controls: 0 for no effect and ±100 for the full control effect; nearly all actives have a fitted effect of over 60% in size
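BAZ2B 50 nM plus b-H3(5-23)K14Ac 50 nM, PBS pH 7.4/0.01% Tween-20, 30 min RT; compound added (max 110 uM), 30 min RT; streptavidin donor/Ni-chelate acceptor beads 10 ug/mL final, 20 min dark; AlphaScreen read.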
G9a block: G9a (human) methyltransferase inhibition; Q96KQ7; G9a H3K9 monomethylation, AlphaScreen, 2 h; Potency, µM (highest dose often 102 µM), for inactives: at the top dose activity, negative = inhibition, most hits filed as inhibitors; hit rate 8.8% among 350,000; AID 504332; also: % is scaled to controls: 0 for no effect and ±100 for the full control effect; nearly all actives have a fitted effect of over 75% in size
Target sequence (Q96KQ7 913-1193 limits assumed): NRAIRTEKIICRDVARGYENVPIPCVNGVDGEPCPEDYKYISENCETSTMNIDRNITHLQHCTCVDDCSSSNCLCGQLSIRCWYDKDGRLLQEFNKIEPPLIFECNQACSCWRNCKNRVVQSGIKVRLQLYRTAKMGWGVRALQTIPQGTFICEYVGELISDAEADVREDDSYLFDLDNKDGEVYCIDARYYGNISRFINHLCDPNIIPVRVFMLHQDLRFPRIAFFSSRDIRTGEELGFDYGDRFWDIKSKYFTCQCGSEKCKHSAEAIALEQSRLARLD
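G9a (20 nM) preincubated 15 min RT with compounds, then 500 nM biotinylated H3K9 peptide and 20 uM SAM added; 2 h RT reaction. Monomethyl-H3K9 product detected by AlphaScreen with anti-H3K9me1 antibody, streptavidin donor and anti-rabbit IgG acceptor beads.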
HP1b binding inh: inhibitors of HP1-beta chromodomain binding to methylated histone tails. P83916. AlphaScreen HP1-beta / biotin-H3K9me3 peptide binding. Potency, µM (highest dose often 114 µM), for the others: at the top dose activity change, negative = inhibition, most hits filed as inhibitors. hit rate 0.56% among 390,000; also: nearly all actives have a fitted effect of over 70% in size
Target sequence (P83916 whole entry, looked up): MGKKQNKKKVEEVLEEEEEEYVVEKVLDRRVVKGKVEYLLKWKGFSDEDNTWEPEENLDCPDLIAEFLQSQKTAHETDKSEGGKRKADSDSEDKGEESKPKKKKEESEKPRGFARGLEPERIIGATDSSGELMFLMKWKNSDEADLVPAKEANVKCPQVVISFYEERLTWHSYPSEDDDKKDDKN
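Compound inhibition of the preformed complex between 50 nM HP1-beta and 50 nM biotinylated H3K9me3 peptide was read by AlphaScreen. Buffer was PBS pH 7.4 with 0.01% Tween-20. Incubations ran 30 min at room temperature, with 10 ug/mL donor/acceptor beads.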
JMJD2A Tudor inh: JMJD2A Tudor domain (human) inhibition; AlphaScreen JMJD2A-Tudor / H3K4me3 peptide binding; Potency, µM (titrated, usually from 114 µM), inactives show top-dose activity change, negative = inhibition, hits mostly inhibitors; hit rate 4.4% among 390,000; AID 504339; also: % is scaled to controls: 0 for no effect and ±100 for the full control effect; nearly all actives have a fitted effect of over 50% in size
Sfp PPTase inh: blocks B. subtilis Sfp PPTase activity | Q9F4F7 | Biochemical Sfp PPTase activity, qHTS | Potency, µM, without a hit: largest response in the series, negative = inhibition, most hits filed as inhibitors | hit rate 3.5% among 310,000 | AID 1490;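 also: the enzyme is Sfp with the accession as filed and its product quenches rhodamine fluorescence; 0% = enzyme reaction without inhibitor and -100% = no enzyme wells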
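Sfp 15 nM + cpd, 15 min RT; start w/ rhodamine-CoA 5 uM, BHQ-2-YbbR 12.5 uM (final); 50 mM Hepes pH 7.6, 10 mM MgCl2, 0.01% NP-40, 0.01% BSA; read 525/598 nm at 0 and 30 min.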
L3MBTL1 inh: inhibitors of human L3MBTL1; Q9Y468; AlphaScreen L3MBTL1–H3K9me1 peptide binding; Potency, µM (top dose mostly 57.1 µM), inactives show at the highest dose activity, negative = inhibition, most hits filed as inhibitors; hit rate 0.66% among 230,000; also: % is scaled to controls: 0 for no effect and ±100 for the full control effect; nearly all actives have a fitted effect of over 60% in size
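L3MBTL1 (50 nM) pre-complexed 30 min with biotinylated H3(1-15)K9me1 peptide (75 nM), then compounds added for 30 min at room temperature; AlphaScreen streptavidin donor/nickel chelate acceptor beads (10 ug/mL final) read after 30 min dark incubation.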
* hit, by the source's call; ? = inconclusive; · = not tested or not shown; [ ] = dose if it differs, or a comment. Compounds with a hit are over-represented: about 12% of the library has one in this group of screens. Calls follow the shape of the dose curve; as a rule, active = well fitted curve in the direction sought with a large enough effect; inconclusive = small, poorly fitted or top-dose-only effect, or another doubt; inactive = no such curve, though single readings can be large; an effect the other way counts as inactive or inconclusive. Potency is read from the fitted curve at half-maximal effect.

SMILES	BAZ2B inh	G9a block	HP1b binding inh	JMJD2A Tudor inh	Sfp PPTase inh	L3MBTL1 inh
COc1ccccc1NS(=O)(=O)c1cc(N)ccc1N1CCCC1	·	·	14µM*	?	·	-14%
COc1cccc(CN(c2ccc3c(c2)CCC3)S(=O)(=O)c2ccc(-n3cnnn3)c(OC)c2)c1	7%	4%[59 µM]	9%	-6%	-3%	-5%
CCOc1ccccc1NC(=O)C1=C(C)Nc2ncnn2C1c1ccco1 (stereo not given)	-2%	1%[59 µM]	23%[57 µM]	-1%	·	·
NS(=O)(=O)c1ccc(N=Nc2ccc(O)c3ncccc23)cc1	3.5µM*	50µM*	?	20µM*	-21%	·
COc1ccc(-c2nnc3ccc(SCC(=O)N4CCCC4)nn23)cc1	9%	50µM*	43%	-9%	?	2%
COC(=O)c1cc2oc(C)cc2n1Cc1cc(C)ccc1C	-32%	?	14%	-29%	·	·
C=CCSc1n[nH]c(-c2ccc(OCCC)cc2)n1	8%	5%[12.7 µM]	58%	-2%	-7%	8%
CC(NC(=O)c1cccc(Cl)c1)C1CC2CCC1C2 (stereo not given)	11%	12%	32%	19%	-13%	·
COc1cc2cc(CNc3ccccc3)c(=O)n(CC(=O)Nc3ccccc3)c2cc1OC	1%	-45%[59 µM]	-15%	-6%	·	·
CN(C)c1ccc(/C=c2\sc3n(c2=O)CCCN=3)cc1	-34%	3.2µM*	16%	-23%[11.4 µM]	-11%	-3%
COc1cccc(C(=O)NCCS(=O)(=O)N2CCCCCC2)c1	-3%	?	15%	-13%	·	9%
COc1cccc(-c2sc3ccc(OC)cc3c2C#CCCO)c1	1%	5%[0.501 µM]	69%	0%	·	6%
O=C(CSc1nnc(-c2cccnc2)n1Cc1ccco1)N1c2ccccc2Sc2ccccc21	?	?	-2%	?	3.5µM*	·
Cc1cc(C)c2nc(N(CCN(C)C)C(=O)c3ccc4ccccc4c3)sc2c1	?	40µM*	-12%	40µM*	56µM*	·
Cc1ccccc1-c1cncnc1Nc1ccccc1	·	4%[0.501 µM]	·	·	-9%	·
Cc1ccc(/C(O)=C2\C(=O)C(=O)N(C)C2c2ccc([N+](=O)[O-])cc2)cc1 (stereo not given)	-21%	8%[0.501 µM]	30%	-7%	23%	-1%[2.29 µM]
CC(=O)c1cccc(-n2c(CCC(=O)O)ccc2-c2ccc(C)cc2)c1	-27%	18%[2.33 µM]	-13%	-36%	-19%	·
CC(=O)N1CCCc2cc(S(=O)(=O)Nc3ccc4c(c3)OCO4)ccc21	-4%	50µM*	10%	-21%	-6%	-2%
Cc1cc(/C=N/n2cnnc2)c(C)n1-c1cccc(Cl)c1	?	6%[12.7 µM]	-5%	-30%	1%	-2%
Nc1cc(=O)[nH]c(=O)n1CCc1ccccc1	7%	·	25%	-4%	6%	32%
O=C(Oc1cc(=O)n2ccccc2n1)c1ccccc1	-2%	18µM*	47%	-6%	?	11%
CC1COC(=O)O1 (stereo not given)	·	·	·	·	0%	·
COC(=O)c1c(NC(=O)CCCC(=O)O)sc(C)c1C	-1%	0%	30%	-12%	19%	0%
Cc1cccc(C2Nc3cccc4cccc(c34)N2)c1	?	35µM*	?	?	-23%	·
CC[C@@H](C)[C@H](CNC)NC[C@@H](Cc1cccc2ccccc12)NCCc1cccc(C(F)(F)F)c1	?	45µM*	10%	?	79µM*	-6%
SMILES	BAZ2B inh	G9a block	HP1b binding inh	JMJD2A Tudor inh	Sfp PPTase inh	L3MBTL1 inh
COc1cc(/C=C2\SC(c3ccccc3)=NC2=O)cc(Cl)c1O	35µM*	-157%[59 µM]	13µM*	6.3µM*	7.9µM*	?
COc1cccc(NC(=O)CN(C)CC(=O)Nc2ccccc2-c2ccccc2)c1	79µM*	14µM*	?	22µM*	-28%	-3%
CCCCn1c2c(c(=O)n(C)c1=O)C(CC(=O)OCC(=O)Nc1cccc(C(F)(F)F)c1)C(=O)N2 (stereo not given)	-4%	32µM*	28%	-17%	14%	0%
COCCCN1C(=O)/C(=C\c2cccs2)C(C(=O)OC)=C1C	?	?	-3%	-34%	7%	·
COc1ccc(-n2c(CN3CCOCC3)nc3ccc([N+](=O)[O-])cc3c2=O)c(OC)c1	-28%	45µM*	26%	-24%	?	·
CCCCNc1oc(-c2ccc(COc3ccc(OC)cc3)o2)nc1C#N	-19%	-41%[59 µM]	11%	-11%	·	·
C=CCOc1c(CNc2ccc3[nH]c(=O)[nH]c3c2)cccc1OC	-7%	·	?	45µM*	4%	-1%
O=C(O)CCCN1C(=O)C2C3CC(C2C1=O)C1C(c2ccccc2)c2sc(=O)[nH]c2SC31 (stereo not given)	·	?	26%	-5%	?	·
Cc1ccc(/C=C/C(=O)Nc2ncc(C)s2)o1	?	13µM*	-13%	-24%	13µM*	?
COc1ccc(NC(=O)CSc2nc(-c3ccco3)cc(C(F)(F)F)n2)cc1Cl	-5%	2%[59 µM]	13%	-12%	·	·
CC(=O)Nc1ccc(S(=O)(=O)N(C)CC(=O)OCC(=O)N2CCc3ccccc32)cc1	2%	50µM*	33%	5%	3%	·
CC(O)[C@H]1CNC(=O)C(=O)N1CCCCC1CCCCC1 (stereo not given in full)	4%	16%[59 µM]	17%	-14%	8%	·
Cc1ccccc1NC(=S)Nn1cnnc1	?	·	?	-25%	22µM*	·
Clc1cccc(Cl)c1CNC1CCCC1	11%	?	29%	-12%	-8%	·
N#Cc1ccccc1S(=O)(=O)N1CCN(C(=O)CCNS(=O)(=O)c2ccc(Cl)cc2)CC1	·	·	37%	-7%	·	·
COc1cc(NC(=O)c2cc(-c3ccccc3Cl)on2)cc(OC)c1OC	1%	·	9%	-26%	-12%	0%
CC(NC(=O)Nc1ccccc1C(F)(F)F)c1c(-n2cccc2)sc2c1CCCC2 (stereo not given)	-16%	-8%[59 µM]	30%	-15%	·	·
CCOC(=O)C1=C(O)C(=O)N(c2ccc(S(N)(=O)=O)cc2)C1c1ccc(Cl)cc1 (stereo not given)	?	7%[0.501 µM]	6%	-27%	-6%	-2%
Cc1ccc(N(C(=O)COc2ccccc2C)S(=O)(=O)c2ccc(Cl)cc2)cc1	3%	8%[59 µM]	39%	4%	·	·
COc1ccc(/C(O)=C2/C(=O)C(=O)N(Cc3cccnc3)C2c2ccco2)cc1OC (stereo not given)	-2%	-8%	-4%	25µM*	10%	-6%

Screening results as filed in PubChem.
